We go through 30 compounds from PubChem BioAssay AID1345085 (National Center for Advancing Translational Sciences (NCATS), 2018).

Results filed as inconclusive are left out. A number with no mark means an inactive call. The source made the active and inactive calls. The call rests on the fitted dose curve; in most records, active means well fitted cell-killing curve with a large enough effect; inconclusive means small, poorly fitted or top-dose-only effect, or effect the other way; inactive means no such curve, though single readings can be large or run the other way. *1 amine or outer side, *2 acyl side, *3 side chain or, on linkers, in order; H or OH if unused. Where a SMILES comes first, the peptide text is derived from it. Bridges are numbered along the chain shown (N, C = ends). Roman numbers before positions name the chains, in order. [ ]: non-standard residue; d: D form. Actinocin(9to1) = Cc1c2oc3c(C)ccc(C(=O)[*:1])c3nc-2c(C(=O)[*:2])c(N)c1=O; NMeV = CN[C@H](C(=O)O)C(C)C; Sar = CNCC(=O)O
On the % scale 0 is the no-effect control and ±100 the full control effect; potency means the concentration at half of the fitted maximal effect.

The assay relates to SW626. The assay is described as follows: Confirmatory qHTS for gynecologic anti-cancer compounds from libraries of approved drugs and bioactive compounds. Further: nearly all actives have a fitted effect of over 55% in size. The note with it: gynecologic cancer cell panel viability, ATPlite luminescence, 48 h; series mostly up to 57.6 µM; activity change, negative = viability loss: at the top concentration. Summed up: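 1,000 cells/well; 16 h pre-incubation 37 C, 5% CO2; pin-transferred cpd in DMSO, 11 conc (1:3), 57.5 uM–0.977 nM; 48 h; ATPlite, 15 min RT; luminescence → IC50.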
Take `CC(C)(C)C(=O)OCOP(=O)(COCCn1cnc2c(N)ncnc21)OCOC(=O)C(C)(C)C`: the Potency is 17.2 µM (active).
The same measure, in the same setting: under `Nc1ccccc1NC(=O)c1ccc(CNC(=O)OCc2cccnc2)cc1` stands 3.06 µM (active); under `CCN(CC)CCCC(C)Nc1c2ccc(Cl)cc2nc2ccc(OC)cc12` (stereo not given), 27.3 µM (active).
On to `O=c1[nH]c(=O)n([C@H]2C[C@H](O)[C@@H](CO)O2)cc1F`, for which the “activity change, negative = viability loss” value is 22.9%.
Still for that read-out and setting: for `CCN[C@H]1C[C@H](C)S(=O)(=O)c2sc(S(N)(=O)=O)cc21` the value was 47.2%; for `CCOc1ccc(Nc2nc(-c3c(C)nc4ccccn34)cs2)cc1`, -4.72%.
Regarding `COc1cc(N2CCC(N3CCN(C)CC3)CC2)ccc1Nc1ncc(Cl)c(Nc2ccccc2S(=O)(=O)C(C)C)n1`, the Potency was 21.7 µM (active).
Turning to `CC[C@H](CC#N)OC(=O)N[C@@H](C)c1cccc(NC(=O)Nc2ccc(-c3cnco3)c(OC)c2)c1`, the “activity change, negative = viability loss” value was -9.55%.
With `NC(=O)c1cnc(-c2ccc(C3(N)CCC3)cc2)c(-c2ccccc2)c1`, the Potency was 24.3 µM (active).
The same measure, in the same setting: under `CC1=C(CO)C(=O)O[C@@H]([C@@H](C)[C@H]2CC[C@H]3[C@@H]4C[C@H]5O[C@]56[C@@H](O)C=CC(=O)[C@]6(C)[C@H]4CC[C@]23C)C1` stands 5.3 µM (active).
With `Cc1cc(C(=O)N2CCN(c3cccc(Cl)c3)CC2)n(-c2ccccc2)n1`, the “activity change, negative = viability loss” value is 2.43%.
On the same count and under the same terms, for `CNc1nc(Nc2ccc(C(=O)N3CCOCC3)cc2OC)ncc1Cl` the value was 5.85%.
Same read-out and setting: for `COc1ccc2c(c1OC)C(=O)O[C@@H]2[C@H]1c2c(cc3c(c2OC)OCO3)CCN1C` the value was -9.02%; for `Cc1nc(Nc2n[nH]c3c2CN(C(=O)NC(CN(C)C)c2ccccc2)C3(C)C)c2sccc2n1` (stereo not given), -17.1%; for `c1nc2nc(Nc3ccc(N4CCOCC4)cc3)nc(NC3CCCCC3)c2[nH]1`, -14.1% [at 19.5 µM].
On to `CC(C)C[C@H](NC(=O)[C@H](Cc1ccccc1)NC(=O)c1cnccn1)B(O)O`, for which the Potency is 0.0137 µM (active).
Still for that read-out and setting: for `Cn1c(=O)c(F)c(Nc2ccc(I)cc2F)c2c(=O)n(CC(O)CO)cnc21` (stereo not given) the value was 0.0544 µM (active).
Still for that read-out and setting: under `Cc1c2oc3c(C)ccc(C(=O)N[C@@H]4C(=O)N[C@H](C(C)C)C(=O)N5CCC[C@H]5C(=O)N(C)CC(=O)N(C)[C@@H](C(C)C)C(=O)O[C@@H]4C)c3nc-2c(C(=O)N[C@@H]2C(=O)N[C@H](C(C)C)C(=O)N3CCC[C@H]3C(=O)N(C)CC(=O)N(C)[C@@H](C(C)C)C(=O)O[C@@H]2C)c(N)c1=O` (I: T[dV]P[Sar][NMeV] / II: T[dV]P[Sar][NMeV]; ester I:1-I:C, II:1-II:C; linker I:N-II:N via Actinocin(9to1)) stands 0.0863 µM (active).
As to `CC[C@]1(O)C[C@H]2CN(CCc3c([nH]c4ccccc34)[C@@](C(=O)OC)(c3cc4c(cc3OC)N(C=O)[C@H]3[C@@](O)(C(=O)OC)[C@H](OC(C)=O)[C@]5(CC)C=CCN6CC[C@]43[C@@H]65)C2)C1`, the “activity change, negative = viability loss” value is -23.3%.
On the same count and under the same terms, for `Oc1cn2c(n1)Nc1ccc(Cl)c(Cl)c1C2` the value was 2.36% [at 19.5 µM]; for `O=C1Cc2cc(CCN3CCN(c4nsc5ccccc45)CC3)c(Cl)cc2N1`, -0.656%.
In the case of `CCN(CC)CCOc1ccc(/C(=C(\Cl)c2ccccc2)c2ccccc2)cc1`, the Potency is 89.1 µM (active).
With `CCN(CC)CCCC(C)Nc1ccnc2cc(Cl)ccc12` (stereo not given), the “activity change, negative = viability loss” value was -5.13% [at 19.5 µM].
On to `NC(=O)Nc1cc(-c2cccc(F)c2)sc1C(=O)NC1CCCNC1` (stereo not given), for which the Potency is 0.306 µM (active).
As for `CNCc1ccc(-c2[nH]c3cc(F)cc4c3c2CCNC4=O)cc1`, the “activity change, negative = viability loss” value was -7.71%.
`Nc1ccccc1NC(=O)c1ccc(CNc2nccc(-c3cccnc3)n2)cc1`: the Potency was 0.685 µM (active).
Consider `CN(C)C/C=C/C(=O)Nc1cc2c(Nc3ccc(F)c(Cl)c3)ncnc2cc1OC1CCOC1` (stereo not given), for which the Potency is 27.3 µM (active).
Take `CCN1CCN(Cc2ccc(-c3cc4c(NC(C)c5ccccc5)ncnc4[nH]3)cc2)CC1` (stereo not given): the Potency was 27.3 µM (active).
As for `O=c1[nH]c(=O)n([C@H]2C[C@H](O)[C@@H](CO)O2)cc1Br`, the “activity change, negative = viability loss” value is -12.2%.
As for `CCc1nc(C(N)=O)c(Nc2ccc(N3CCC(N4CCN(C)CC4)CC3)c(OC)c2)nc1NC1CCOCC1`, the Potency is 3.78 µM (active).
